Rows were chosen to be rich in hits. Some 2.4% of all compounds tested hit in one or more screens of this group.
ELG1 repair inh: ELG1-dependent DNA repair inhibition; HEK293T ELG1-luciferase reporter, luminescence, 16 h; DNA damage induced by 5-fluorouridine; Potency, µM (highest dose often 46.1 µM), inactives show at the top dose activity change, negative = inhibition, usual class: inhibitors; 330,000 tested, 2.3% active; note: % is set by controls: 0 for no effect and ±100 for the full control effect; nearly all actives have a fitted effect of over 55% in size
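Reporter activity after DNA damage by 5-fluorouridine is monitored. Compound-treated cells incubate 16 hr at 37 °C, then ONE-Glo is added for 30 min before luminescence reading.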
Rango-impB inh: inhibitors of Rango-importin beta complex formation | Potency, µM (titrated, usually from 92.2 µM), inactives show top-dose inhibition of complex formation | AID 540263 | 340,000 tested, 0.031% active | Rango CFP/YFP FRET sensor + importin beta, 45 min; calls by dose curve;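 note: 0% = DMSO wells and 100% = buffer wells lacking importin beta; nearly all actives have a fitted effect of over 15% in size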
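FRET biosensor (snurportin 1 IBB flanked by EYFP and cerulean), 50 nM, with compound 5 min, then 0.125 microM importin beta in PBS, 1 mM DTT, 0.02% Tween-20, 0.1% BSA. CFP/YFP ratio read after 45 min at room temperature; pre-read flags interference.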
Tb PFK block: T. brucei PFK enzyme inhibition; 330,000 tested, 0.17% active; T. brucei PFK, ADP-Glo luminescence; Potency, µM (top dose mostly 57.5 µM), for inactives: top-dose activity, negative = inhibition, actives largely listed as inhibitors;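 note: 0% = uninhibited 1x PFK enzyme wells and -100% = no-enzyme wells; nearly all actives have a fitted effect of over 60% in size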
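Activity is normalized to no-enzyme wells (full inhibition) and 1.25 nM enzyme wells (no inhibition). Reaction: 0.5 mM F6P, 0.1 mM ATP, 45 min RT, ADP-Glo luminescence; concentration-response curves fitted and classed by quality.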
PKM2 act: PKM2 (human) enzyme activation; purified PKM2, Kinase-Glo ATP luminescence, activation; response scale: 0% is enzyme alone, no compound; Potency, µM (doses to about 57.5 µM), inactives show top-dose activation, actives largely listed as activators; 260,000 tested, 0.34% active; AID 1631; note: % is set by controls: 0 for no effect and ±100 for the full control effect; nearly all actives have a fitted effect of over 55% in size
Target sequence (P14618 whole entry, looked up): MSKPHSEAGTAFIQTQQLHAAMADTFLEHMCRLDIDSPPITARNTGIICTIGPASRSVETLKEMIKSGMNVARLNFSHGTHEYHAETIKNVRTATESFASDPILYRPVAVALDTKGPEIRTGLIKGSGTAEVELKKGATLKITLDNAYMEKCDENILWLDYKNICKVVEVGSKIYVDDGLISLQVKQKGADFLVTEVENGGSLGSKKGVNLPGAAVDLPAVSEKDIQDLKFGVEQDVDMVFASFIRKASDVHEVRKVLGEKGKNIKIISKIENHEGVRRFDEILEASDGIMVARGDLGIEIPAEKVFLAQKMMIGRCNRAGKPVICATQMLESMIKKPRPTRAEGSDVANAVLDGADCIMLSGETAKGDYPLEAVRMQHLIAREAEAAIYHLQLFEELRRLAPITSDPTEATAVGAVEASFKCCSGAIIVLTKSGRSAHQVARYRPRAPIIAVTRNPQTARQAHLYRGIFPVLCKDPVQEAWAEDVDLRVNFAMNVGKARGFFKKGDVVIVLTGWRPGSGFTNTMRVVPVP
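Purified hPK-M2 (>95% pure) converted ADP (0.1 mM final) to ATP with 0.5 mM PEP in 50 mM imidazole pH7.2, KCl, MgCl2, Tween 20, BSA; 1 h at room temperature. ATP detected by Kinase-Glo luminescence.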
Rango dissoc inh: prevents RanGTP from dissociating the Rango-importin beta complex. Potency, µM (doses to about 46.1 µM), for inactives: at the highest dose activity change, negative = inhibition. 340,000 tested, 0.071% active. O95149+P62826. AID 540253. Biochemical FRET Rango-importin beta, RanGTP-induced dissociation; calls by dose curve; note: % of control where 0% means no effect; nearly all actives have a fitted effect of over 45% in size
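Compounds sat 5 min at room temperature with 0.1 uM Rango biosensor plus 0.25 uM importin beta, then FRET pre-read. RanGTP-RCC1 (0.6 uM Ran, 2mM GTP, 0.2 uM RCC1) added for 45 min, and the CFP/YFP post-read measured blocked complex dissociation.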
Tb PGK inh: T. brucei PGK inhibition | Potency, µM (highest dose often 57.5 µM), inactives show at the highest dose activity change, negative = inhibition, actives largely listed as inhibitors | PGK/GAPDH coupled, Kinase-Glo luminescence, 60 min | AID 602233 | 380,000 tested, 0.043% active | P07378; note: % is set by controls: 0 for no effect and ±100 for the full control effect; nearly all actives have a fitted effect of over 60% in size
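Luminescent ATP detection (Kinase-Glo Plus) follows a 60-minute room-temperature incubation, with wells lacking PGK as controls. Buffer: 100 mM TEA (pH 7.6), 5 mM MgCl2, 0.01% Tween-20. Coupling enzyme GAPDH (100 nM final) supplies unstable 1,3-BPG in-well.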
ELG1 FLuc counter: luciferase inhibition in cell-free luciferin readout for ELG1 hits; shares compounds with ELG1 repair inh; cell-free firefly luciferase luminescence counter-screen, ViewLux; Potency, µM (titrated, usually from 46.1 µM), for the others: top-dose activity change, negative = inhibition, usual class: inhibitors; 350 tested, 3% active; note: % is set by controls: 0 for no effect and ±100 for the full control effect
Cell viab unstim: counter-screen for ELG1 repair inhibitors: unstimulated cell viability; cell viability counter-screen, unstimulated, luminescence; AID 624252; Potency, µM (series often up to 45.9 µM), for the others: at the top dose activity change, negative = loss of viability, hits mostly cytotoxic; 900 tested, 8% active; shares compounds with ELG1 repair inh;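 note: compound exposure lasted 16 hours before reading; % is set by controls: 0 for no effect and ±100 for the full control effect; nearly all actives have a fitted effect of over 55% in size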
FLuc biochem: counter-screen for ELG1 repair inhibitors: firefly luciferase inhibition; shares compounds with ELG1 repair inh; purified firefly luciferase, luminescence counter-screen; Potency, µM (highest dose often 57.5 µM), inactives show at the highest dose activity, negative = inhibition, usual class: inhibitors; 350 tested, 10% active; note: % is set by controls: 0 for no effect and ±100 for the full control effect
Starred values were filed as active, the others as inactive; i = inactive; ? = inconclusive; . = no result shown. Unless noted, calls come from the whole dose curve; as a rule, active = well fitted curve in the direction sought with a large enough effect; inconclusive = small, poorly fitted or top-dose-only effect, or another doubt; inactive = no such curve, though single readings can be large; an effect the other way counts as inactive or inconclusive. Potency is the fitted concentration of half-maximal effect.

SMILES	ELG1 repair inh	Rango-impB inh	Tb PFK block	PKM2 act	Rango dissoc inh	Tb PGK inh	others
CCOC(=O)/C(C#N)=C1\C(=O)N(Cc2ccccc2)c2ccccc21	?	-2%	-3%	?	-4%	-1%
CC(=O)Nc1ccc(OCC(O)Cn2c3ccccc3c3ccccc32)c(C)c1 (stereo not drawn)	?	0%	0%	5%	-4%	i
CCc1noc(C)c1C(=O)OCC(=O)N1CCc2ccccc21	?	0%	-1%	.	-16%	-6%
O=C(CSc1nc2ccccc2n1Cc1ccccc1Cl)NCc1ccccc1	.	.	.	.	.	1%
CN(C)c1ccc(C=Nc2cncc3ccccc23)cc1	.	.	.	.	.	.	ELG1 FLuc counter=50%;Cell viab unstim=-5%;FLuc biochem=0.29µM*
CNC(=O)CSc1nc2ccccc2c(=O)n1-c1cc(OC)ccc1OC	?	-5%	-3%	-2%	11%	5%

Screens (PubChem)
